According to article PMC5540273 (PLoS ONE, 2017):
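Note: kd values determined as follow-up on hits from a single-replicate KINOMEscan panel screen.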

What follows are molecules tested on MARK1.
Cc1ccccc1Cn1ccn2c(=O)cc(N3CCOCC3)nc12 [GSK2269905] was tested, and the Kd was > 10 µM. With COc1ccc(-c2coc3ccc(-c4nnc(C)o4)cc23)cc1 the Kd was > 10 µM. O=c1cc(N2CCOCC2)nc2n(Cc3ccccc3F)ccn12 [GSK2297428] was tested, and the Kd was > 10 µM. With c1ccc(-c2ccnc3[nH]ccc23)cc1 [SB-693578] the Kd was > 10 µM. For COc1cccc(NC(=O)Nc2ccc(C)c(-c3ccc(C(=O)Nc4ccncc4)cc3)c2)c1 [GSK1398474], the Kd was > 10 µM.
